Data from the supplement of paper PMC10849652.
About 8,800 targets were measured; listed, in parts, are those with a hit and a random draw of the rest. About 0.5% of all pairs of compound and target were hits.

Legend:
Test in all cases: log2 fold change, soluble protein after heating vs DMSO (PISA); higher = thermal stabilisation; K562 lysate, 10 uM; active = over 0.2 and 3.5 SD of the protein, either way, in both replicates (recomputed)
erlotinib = compound: C#Cc1cccc(Nc2ncnc3cc(OCCOC)c(OCCOC)cc23)c1 [erlotinib]
Procedure, shortened: (§1)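 Pellets of K562 cells were dounce-homogenised in PBS pH 7.4 with 1 mM MgCl2, and the crude extract was held at 1 mg/mL protein for a 30 min treatment with 10 μM compound. Aliquots were heated for 3 min over 48°C-58°C and pooled before NP-40 was added to 0.5% at 4°C. The supernatant from 21,000xg for 90 min was quantified by TMTpro 16plex LC-MS/MS with channel sums equalised. Values are reported from duplicates as log-two fold change in thermal stability relative to solvent controls.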

[1] = compound: C/C(=N\NC(=O)C1=CC(=CC=C1)S(=O)(=O)N2CCOCC2)/C3=C(C=CC(=C3)Cl)O
Procedure, shortened: as §1

[2] = compound: C1=CC(=CC=C1C2=NC3=C(N2)C=C(C=C3)C(=O)N)OC4=CC=C(C=C4)Cl
Procedure, shortened: as §1

[3] = compound: C1=CC2=C(C=CC(=C2)/C=C\3/C(=O)NC(=NCC4=CC=CS4)S3)N=C1
Procedure, shortened: as §1

[4] = compound: C1=CC2=NC=CN=C2C=C1/C=C/3\C(=O)NC(=O)S3
Procedure, shortened: as §1

[5] = compound: C1=CC=C(C=C1)C2=NC(=C(N2)C3=CC=NC=C3)C4=CC(=C(C=C4)Cl)O
Procedure, shortened: as §1

[6] = compound: C1=CC=C2C(=C1)C3=NNC4=CC=CC(=C43)C2=O
Procedure, shortened: as §1

[7] = compound: C1CCN(C1)C(=O)NC2=CC=CC(=C2)NC3=NC=C(C(=N3)NCCC4=CN=CN4)Br
Procedure, shortened: as §1

[8] = compound: C1CN(CCC1(CC2=CC=C(C=C2)Cl)N)C3=NC=NC4=C3C=CN4
Procedure, shortened: as §1

IRAK-1-4 Inhibitor I = compound: C1COCCN1CCN2C3=CC=CC=C3N=C2NC(=O)C4=CC(=CC=C4)[N+](=O)[O-] [IRAK-1-4 Inhibitor I]
Procedure, shortened: as §1

Measured: log2 fold change

MAP7D3 (UniProt Q8IWC1)
UniProt Q8IWC1, sequence (Q8IWC1 whole entry, looked up): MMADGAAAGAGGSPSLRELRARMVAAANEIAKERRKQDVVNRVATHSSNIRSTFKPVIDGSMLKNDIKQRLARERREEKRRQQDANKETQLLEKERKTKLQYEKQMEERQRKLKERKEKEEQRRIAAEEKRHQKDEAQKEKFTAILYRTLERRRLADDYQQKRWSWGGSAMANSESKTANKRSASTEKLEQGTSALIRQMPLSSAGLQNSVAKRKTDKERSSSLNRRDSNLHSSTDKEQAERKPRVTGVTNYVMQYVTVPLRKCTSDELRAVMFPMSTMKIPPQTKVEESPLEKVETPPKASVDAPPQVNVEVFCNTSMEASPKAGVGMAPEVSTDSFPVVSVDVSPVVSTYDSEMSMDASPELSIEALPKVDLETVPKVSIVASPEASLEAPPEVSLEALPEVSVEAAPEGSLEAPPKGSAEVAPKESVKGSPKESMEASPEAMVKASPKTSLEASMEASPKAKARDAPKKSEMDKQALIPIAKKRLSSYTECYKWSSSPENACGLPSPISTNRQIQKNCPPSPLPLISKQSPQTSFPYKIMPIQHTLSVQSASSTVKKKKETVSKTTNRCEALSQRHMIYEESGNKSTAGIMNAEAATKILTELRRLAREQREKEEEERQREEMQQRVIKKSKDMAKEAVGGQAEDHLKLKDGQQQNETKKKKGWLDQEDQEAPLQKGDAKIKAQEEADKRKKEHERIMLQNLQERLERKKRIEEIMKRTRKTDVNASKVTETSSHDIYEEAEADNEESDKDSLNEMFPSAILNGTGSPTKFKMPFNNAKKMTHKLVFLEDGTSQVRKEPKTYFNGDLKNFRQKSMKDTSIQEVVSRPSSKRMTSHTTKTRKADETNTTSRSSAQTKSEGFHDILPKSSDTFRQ
inactive: erlotinib 0.069 | [1] 0.053 | [2] 0.281 | [3] 0.052 | [4] -0.023 | [5] -0.025 | [6] 0.044 | [7] -0.034 | [8] -0.012 | IRAK-1-4 Inhibitor I -0.017

MAPK14 (UniProt Q16539)
active: [5] 0.82
inactive: erlotinib 0.044 | [1] 0.038 | [2] -0.1 | [3] -0.05 | [4] -0.012 | [6] 0.081 | [7] -0.076 | [8] 0.015 | IRAK-1-4 Inhibitor I 0.013

KPNA4 (UniProt O00629)
inactive: erlotinib -0.015 | [1] -0.037 | [2] 0.046 | [3] 0.022 | [4] -0.014 | [5] -0.013 | [6] -0.007 | [7] -0.045 | [8] -0.012 | IRAK-1-4 Inhibitor I 0.038

MAP4K5 (UniProt Q9Y4K4)
inactive: erlotinib 0.032 | [1] -0.169 | [2] -0.025 | [3] -0.019 | [4] -0.002 | [5] 0.039 | [7] 0.089 | [8] -0.04 | IRAK-1-4 Inhibitor I -0.001

MAPKAPK3 (UniProt Q16644)
inactive: erlotinib -0.007 | [1] -0.088 | [2] 0.042 | [3] 0.022 | [4] -0.014 | [5] -0.01 | [6] -0.034 | [7] 0.045 | [8] -0.052 | IRAK-1-4 Inhibitor I -0.035

MDM2 isoform 11 (UniProt Q00987)
inactive: erlotinib 0.108 | [1] -0.039 | [2] 0.037 | [3] -0.071 | [4] 0.021 | [5] 0.084 | [6] 0.04 | IRAK-1-4 Inhibitor I 0.151

MRPL30 isoform 2 (UniProt Q8TCC3)
inactive: erlotinib -0.004 | [2] -0.01 | [4] -0.037 | [5] -0.03 | [7] 0.067 | [8] 0.015 | IRAK-1-4 Inhibitor I 0.015

KMT2B (UniProt Q9UMN6)
inactive: erlotinib -0.494 | [2] -0.226 | [7] -0.028 | [8] -0.015

LGALS3BP (UniProt Q08380)
inactive: erlotinib -0.154 | [1] 0.293 | [2] 0.064 | [3] 0.331 | [6] -0.203 | [7] 0.018 | [8] -0.171

LIMK1 (UniProt P53667)
inactive: [1] 0.114 | [3] -0.088 | [4] 0.133 | [5] -0.002 | [6] 0.029 | [7] 0.068 | [8] -0.05 | IRAK-1-4 Inhibitor I 0.06

MED25 isoform 3 (UniProt Q71SY5)
UniProt Q71SY5, sequence (Q71SY5 whole entry, looked up): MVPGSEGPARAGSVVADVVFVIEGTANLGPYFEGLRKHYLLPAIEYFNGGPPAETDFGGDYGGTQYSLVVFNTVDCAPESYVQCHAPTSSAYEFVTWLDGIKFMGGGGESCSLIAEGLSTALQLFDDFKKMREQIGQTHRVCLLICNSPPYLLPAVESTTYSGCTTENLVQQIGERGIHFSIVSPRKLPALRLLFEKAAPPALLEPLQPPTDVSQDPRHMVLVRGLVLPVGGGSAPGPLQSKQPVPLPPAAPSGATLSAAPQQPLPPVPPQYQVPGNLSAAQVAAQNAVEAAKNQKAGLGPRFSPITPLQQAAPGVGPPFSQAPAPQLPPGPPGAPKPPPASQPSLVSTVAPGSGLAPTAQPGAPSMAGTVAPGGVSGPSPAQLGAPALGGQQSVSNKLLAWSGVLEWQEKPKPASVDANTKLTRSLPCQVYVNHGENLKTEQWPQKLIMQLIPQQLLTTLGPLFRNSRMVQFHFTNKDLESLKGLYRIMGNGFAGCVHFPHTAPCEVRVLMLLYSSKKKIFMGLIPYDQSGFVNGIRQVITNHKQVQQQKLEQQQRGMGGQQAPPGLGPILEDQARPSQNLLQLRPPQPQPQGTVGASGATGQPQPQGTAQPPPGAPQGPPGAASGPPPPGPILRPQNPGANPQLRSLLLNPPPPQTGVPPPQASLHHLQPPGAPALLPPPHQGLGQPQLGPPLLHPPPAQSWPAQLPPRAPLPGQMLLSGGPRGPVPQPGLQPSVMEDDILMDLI
inactive: erlotinib 0.092 | [2] 0.01 | [4] -0.062 | [5] -0.006 | [7] 0.06 | [8] 0.073 | IRAK-1-4 Inhibitor I 0.073

KIF18B (UniProt Q86Y91)
inactive: [7] -0.117 | [8] 0.033

KRAS (UniProt P01116)
inactive: erlotinib -0.112 | [1] 0.033 | [2] 0.069 | [3] -0.052 | [5] -0.036 | [6] -0.041 | [7] -0.021 | [8] -0.008 | IRAK-1-4 Inhibitor I 0.007

MME (UniProt P08473)
inactive: erlotinib 0 | [2] 0.052 | [4] -0.067 | [5] 0.011 | IRAK-1-4 Inhibitor I 0.095

MRC2 (UniProt Q9UBG0)
inactive: erlotinib -0.225 | [2] 0.031 | [7] 0.011 | [8] 0.061

MRPL22 (UniProt Q9NWU5)
active: erlotinib -0.424
inactive: [2] -0.074 | [5] 0.006 | IRAK-1-4 Inhibitor I -0.01

KIF3C (UniProt O14782)
inactive: erlotinib 0.389 | [1] 0.05 | [2] -0.082 | [3] -0.116 | [5] 0.025 | [6] -0.117 | [7] 0.158 | [8] 0.146 | IRAK-1-4 Inhibitor I -0.023

LSM11 (UniProt P83369)
inactive: erlotinib 0.104 | [1] 0.262 | [2] 0.065 | [3] -0.056 | [6] -0.044 | [7] -0.029 | [8] -0.055

MEX3A (UniProt A1L020)
inactive: [1] 0.108 | [3] -0.108 | [5] -0.007 | [6] -0.29 | IRAK-1-4 Inhibitor I 0.168

LRRIQ1 (UniProt Q96JM4)
inactive: [1] 0.038 | [3] -0.003 | [5] 0.041 | [6] -0.003 | IRAK-1-4 Inhibitor I -0.083

MAPKAP1 (UniProt Q9BPZ7)
UniProt Q9BPZ7, sequence (Q9BPZ7 whole entry, looked up): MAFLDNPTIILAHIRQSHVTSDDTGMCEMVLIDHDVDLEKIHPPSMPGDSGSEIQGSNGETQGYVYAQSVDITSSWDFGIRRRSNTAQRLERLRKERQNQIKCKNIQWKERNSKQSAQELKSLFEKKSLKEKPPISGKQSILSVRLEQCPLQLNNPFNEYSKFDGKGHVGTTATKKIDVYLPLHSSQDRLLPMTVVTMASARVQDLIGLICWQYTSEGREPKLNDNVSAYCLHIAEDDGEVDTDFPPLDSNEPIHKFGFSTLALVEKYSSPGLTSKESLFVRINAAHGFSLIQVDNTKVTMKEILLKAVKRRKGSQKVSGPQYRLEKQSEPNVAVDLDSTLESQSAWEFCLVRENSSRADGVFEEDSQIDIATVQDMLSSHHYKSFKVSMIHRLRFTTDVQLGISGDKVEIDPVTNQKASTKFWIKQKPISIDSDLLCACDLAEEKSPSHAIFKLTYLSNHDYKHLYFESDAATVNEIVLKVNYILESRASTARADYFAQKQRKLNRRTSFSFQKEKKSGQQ
inactive: erlotinib -0.091 | [2] -0.059 | [5] 0.062 | [7] 0.141 | [8] -0.181 | IRAK-1-4 Inhibitor I -0.19

LRRC7 (UniProt Q96NW7)
inactive: [1] 0.042 | [4] -0.108 | [5] 0.065 | [6] 0.038 | [7] 0.02 | [8] 0.067 | IRAK-1-4 Inhibitor I 0.048
active: [3] -0.493

KIFC3 isoform 6 (UniProt Q9BVG8)
inactive: erlotinib 0.091 | [1] 0.069 | [2] 0.14 | [3] 0.004 | [4] 0.076 | [6] -0.077 | [7] -0.103 | [8] 0.158

MRPL27 (UniProt Q9P0M9)
inactive: erlotinib -0.072 | [2] 0.068 | [4] -0.019 | [5] 0.056 | [7] 0.023 | [8] 0.019 | IRAK-1-4 Inhibitor I -0.044

LY6E (UniProt Q16553)
inactive: [1] -0.095 | [3] 0.049 | [4] -0.033 | [6] -0.27 | [7] -0.02 | [8] 0.025

KLC1 isoform 10 (UniProt Q07866)
inactive: erlotinib 0.071 | [2] -0.165 | [4] 0.122 | [7] 0.241 | [8] -0.337

LYN isoform 2 (UniProt P07948)
inactive: erlotinib -0.161 | [2] -0.093 | [5] 0.132 | [7] -0.035 | [8] -0.385 | IRAK-1-4 Inhibitor I 0.493

LRP1 (UniProt Q07954)
inactive: [1] 0.266 | [3] -0.092 | [6] -0.211 | [7] -0.196 | [8] -0.055

LRRC9 (UniProt Q6ZRR7)
inactive: [1] -0.037 | [3] 0.02 | [6] -0.01 | [7] -0.044 | [8] -0.07

MARCHF6 (UniProt O60337)
UniProt O60337, sequence (O60337 whole entry, looked up): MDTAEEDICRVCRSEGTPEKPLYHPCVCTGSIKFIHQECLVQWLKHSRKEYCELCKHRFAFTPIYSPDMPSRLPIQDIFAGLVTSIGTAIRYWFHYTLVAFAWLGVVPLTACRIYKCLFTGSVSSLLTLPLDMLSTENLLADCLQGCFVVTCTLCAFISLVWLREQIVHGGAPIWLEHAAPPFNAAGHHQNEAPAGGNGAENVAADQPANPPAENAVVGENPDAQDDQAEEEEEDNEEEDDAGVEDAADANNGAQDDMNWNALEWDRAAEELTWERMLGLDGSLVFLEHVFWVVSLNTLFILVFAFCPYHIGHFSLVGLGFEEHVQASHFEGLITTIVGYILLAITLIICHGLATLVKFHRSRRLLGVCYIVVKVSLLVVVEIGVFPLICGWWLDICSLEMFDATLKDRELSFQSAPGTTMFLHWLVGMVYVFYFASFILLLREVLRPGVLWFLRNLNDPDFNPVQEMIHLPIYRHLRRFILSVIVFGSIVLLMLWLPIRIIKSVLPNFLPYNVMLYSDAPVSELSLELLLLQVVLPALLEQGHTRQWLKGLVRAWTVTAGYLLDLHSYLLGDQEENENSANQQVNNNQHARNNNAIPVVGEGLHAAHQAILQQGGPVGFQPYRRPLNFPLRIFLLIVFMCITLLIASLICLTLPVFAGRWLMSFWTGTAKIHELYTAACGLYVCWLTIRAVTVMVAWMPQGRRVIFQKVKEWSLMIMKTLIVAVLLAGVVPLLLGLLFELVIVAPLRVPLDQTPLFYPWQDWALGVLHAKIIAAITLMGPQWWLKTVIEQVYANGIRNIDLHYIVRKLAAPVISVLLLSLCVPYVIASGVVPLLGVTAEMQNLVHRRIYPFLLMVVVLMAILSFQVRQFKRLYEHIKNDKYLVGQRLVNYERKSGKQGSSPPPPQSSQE
inactive: erlotinib 0.004 | [1] 0.008 | [2] 0.101 | [3] 0.042 | [4] -0.202 | [6] -0.133 | [7] 0.047 | [8] -0.023

MAPK7 (UniProt Q13164)
inactive: erlotinib -0.1 | [2] 0.012 | [7] -0.057 | [8] 0.032

MDM1 (UniProt Q8TC05)
inactive: erlotinib -0.018 | [1] -0.105 | [2] -0.036 | [3] -0.066 | [5] -0.054 | [6] -0.041 | [7] -0.05 | [8] -0.075 | IRAK-1-4 Inhibitor I -0.043

LEPROT (UniProt O15243)
inactive: erlotinib 0.176 | [2] -0.116 | [4] -0.02 | [5] -0.064 | [7] 0.122 | [8] 0.045 | IRAK-1-4 Inhibitor I -0.036

MED28 (UniProt Q9H204)
inactive: erlotinib 0.057 | [2] 0.039 | [5] 0.045 | IRAK-1-4 Inhibitor I -0.012

MPDZ (UniProt O75970)
UniProt O75970, sequence (O75970 whole entry, looked up): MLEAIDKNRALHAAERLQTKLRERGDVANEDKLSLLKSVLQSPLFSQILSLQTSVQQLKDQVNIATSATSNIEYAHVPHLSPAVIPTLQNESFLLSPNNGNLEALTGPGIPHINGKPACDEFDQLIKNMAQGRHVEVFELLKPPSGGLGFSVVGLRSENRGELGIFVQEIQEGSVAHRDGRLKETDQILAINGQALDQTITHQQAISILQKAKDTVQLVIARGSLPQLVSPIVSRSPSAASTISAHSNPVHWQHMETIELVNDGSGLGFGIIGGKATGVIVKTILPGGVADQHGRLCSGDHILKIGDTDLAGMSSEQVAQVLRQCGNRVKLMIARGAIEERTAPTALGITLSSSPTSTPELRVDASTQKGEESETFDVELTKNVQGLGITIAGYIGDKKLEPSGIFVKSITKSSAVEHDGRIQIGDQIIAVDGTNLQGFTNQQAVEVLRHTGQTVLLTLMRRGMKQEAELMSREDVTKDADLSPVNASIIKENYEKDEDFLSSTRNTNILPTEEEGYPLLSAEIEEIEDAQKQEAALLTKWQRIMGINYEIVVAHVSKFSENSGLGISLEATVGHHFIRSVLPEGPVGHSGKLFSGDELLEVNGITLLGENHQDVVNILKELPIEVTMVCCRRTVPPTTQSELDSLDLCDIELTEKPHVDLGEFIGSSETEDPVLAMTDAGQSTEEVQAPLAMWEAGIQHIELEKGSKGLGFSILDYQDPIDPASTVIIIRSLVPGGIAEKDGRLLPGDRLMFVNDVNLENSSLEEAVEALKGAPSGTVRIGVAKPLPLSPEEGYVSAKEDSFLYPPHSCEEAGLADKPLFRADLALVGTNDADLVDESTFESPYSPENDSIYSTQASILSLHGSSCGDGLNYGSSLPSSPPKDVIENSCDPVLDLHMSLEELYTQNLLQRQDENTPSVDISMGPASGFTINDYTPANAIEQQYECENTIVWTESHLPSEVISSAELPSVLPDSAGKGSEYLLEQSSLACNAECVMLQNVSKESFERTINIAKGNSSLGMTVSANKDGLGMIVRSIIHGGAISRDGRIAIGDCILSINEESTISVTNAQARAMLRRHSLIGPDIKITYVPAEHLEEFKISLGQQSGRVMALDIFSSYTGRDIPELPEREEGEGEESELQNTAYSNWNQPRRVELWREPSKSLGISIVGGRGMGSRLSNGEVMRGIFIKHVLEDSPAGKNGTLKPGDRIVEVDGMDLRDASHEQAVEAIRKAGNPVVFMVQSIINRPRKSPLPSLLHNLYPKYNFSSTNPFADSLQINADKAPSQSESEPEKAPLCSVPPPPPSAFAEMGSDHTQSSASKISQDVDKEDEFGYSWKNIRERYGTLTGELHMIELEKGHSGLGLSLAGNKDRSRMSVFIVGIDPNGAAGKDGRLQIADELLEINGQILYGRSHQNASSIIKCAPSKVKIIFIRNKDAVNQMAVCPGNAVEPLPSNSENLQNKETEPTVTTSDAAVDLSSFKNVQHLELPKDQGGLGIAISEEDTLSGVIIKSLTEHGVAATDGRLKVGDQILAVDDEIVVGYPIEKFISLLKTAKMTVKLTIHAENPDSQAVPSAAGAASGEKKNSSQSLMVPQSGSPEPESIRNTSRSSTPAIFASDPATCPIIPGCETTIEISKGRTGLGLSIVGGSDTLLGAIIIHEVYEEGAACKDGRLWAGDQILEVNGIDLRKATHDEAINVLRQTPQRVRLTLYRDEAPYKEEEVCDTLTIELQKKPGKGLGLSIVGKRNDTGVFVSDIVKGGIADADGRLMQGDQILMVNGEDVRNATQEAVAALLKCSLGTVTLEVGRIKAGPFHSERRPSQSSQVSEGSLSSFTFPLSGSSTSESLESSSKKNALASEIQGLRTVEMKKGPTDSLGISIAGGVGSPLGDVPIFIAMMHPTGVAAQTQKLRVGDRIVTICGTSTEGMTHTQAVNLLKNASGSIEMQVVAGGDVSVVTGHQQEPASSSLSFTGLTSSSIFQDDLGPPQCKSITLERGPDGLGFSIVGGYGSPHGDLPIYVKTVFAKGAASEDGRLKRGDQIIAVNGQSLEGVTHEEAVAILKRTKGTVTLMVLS
inactive: erlotinib -0.017 | [1] -0.061 | [2] -0.095 | [3] -0.273 | [5] -0.091 | [6] 0.004 | [7] -0.099 | [8] 0.108 | IRAK-1-4 Inhibitor I 0.149

MEGF8 (UniProt Q7Z7M0)
inactive: erlotinib 0.045 | [2] 0.016 | [4] 0.013 | [5] 0.075 | [7] -0.116 | [8] 0.071
active: IRAK-1-4 Inhibitor I -0.36

KIF21A (UniProt H0YI78)
inactive: erlotinib -0.064 | [2] 0.088 | [4] -0.015

MCUB (UniProt Q9NWR8)
inactive: erlotinib 0.048 | [2] -0.069 | [4] 0.209 | [5] 0.048 | IRAK-1-4 Inhibitor I -0.12

LRIF1 (UniProt Q5T3J3)
active: [3] -0.301
inactive: erlotinib -0.015 | [1] 0.11 | [2] 0.046 | [5] 0 | [6] 0.1 | [7] -0.031 | [8] -0.009 | IRAK-1-4 Inhibitor I -0.02

MAP4K4 isoform 6 (UniProt O95819)
inactive: erlotinib 0.006 | [2] 0.156 | [4] 0.094 | [5] -0.061 | [7] 0.003 | [8] -0.078 | IRAK-1-4 Inhibitor I -0.049

MAP3K6 (UniProt O95382)
inactive: [1] 0.05 | [3] 0.183 | [6] 0.487 | [7] 0.033 | [8] -0.008

MAN2B2 (UniProt Q9Y2E5)
inactive: erlotinib 0.006 | [2] -0.019 | [4] -0.003 | [5] -0.035 | [7] -0.01 | [8] 0.045 | IRAK-1-4 Inhibitor I 0.009

METTL21A (UniProt Q8WXB1)
inactive: erlotinib -0.074 | [2] -0.011 | [4] 0.019 | [5] -0.027 | IRAK-1-4 Inhibitor I -0.04

KRAS isoform 2 (UniProt P01116)
inactive: erlotinib -0.038 | [2] 0.087 | [5] -0.071 | [7] -0.044 | [8] 0.015 | IRAK-1-4 Inhibitor I 0.033

LRPPRC (UniProt H7C3W8)
inactive: [1] -0.13 | [3] -0.053 | [6] -0.3
